# Test results from PubChem BioAssay (NCATS).
# “And” between values parts separate entries of the source, which are not always exact repeats. Identical values can stand only once. Records with an inconclusive call do not appear. Entries that show only a call come without a potency. The source made the active and inactive calls. Unless noted, the call rests on the fitted dose curve; in most records, active means well fitted curve in the direction sought with a large enough effect; inconclusive means small, poorly fitted or top-dose-only effect, or another doubt; inactive means no such curve, though single readings can be large; an effect the other way counts as inactive or inconclusive.
# Assays:
# [1] = biological target: Glucocorticoid receptor (Homo sapiens) (UniProt P04150); assay: GR-GFP Redistribution (AID 450;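 active means compounds whose dose series gives a full or clear partial fitted curve of increased nuclear translocation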; further: potency means the concentration at half of the fitted maximal effect); conditions: U2OS GR-GFP nuclear translocation, laser cytometry, 2 h
# [2] = biological target: Glucocorticoid receptor (Homo sapiens) (UniProt P04150); assay: GR-EFC Redistribution (AID 451; calls by dose curve; further: potency means the concentration at half of the fitted maximal effect); conditions: CHO-K1 GR-EFC translocation, beta-gal luminescence, 2 h
# In short: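 CHO-K1 cells expressing nuclear EA and GR-ED fragments of b-gal; compounds titrated up to 46 uM final, 2 h at 37 C. GR nuclear translocation read as complemented b-gal luminescence after 1 h RT detection.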
# [3] = biological target: 3',5'-cyclic-AMP phosphodiesterase 4B (Homo sapiens) (UniProt Q07343); assay: qHTS Assay for Inhibitors of PDE-IV (AID 607; active means well fitted activation curve with a large enough effect in the main read-out, with a control signal flat, not every such curve was filed as active)
# In short: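 The readout is membrane depolarisation from a cAMP-sensing CNG channel, detected with a potential dye at ex 535/em 590. Cells were HEK293-derived (endogenous PDE-IV) at 1000 cells/well, titrated up to 22.9 uM final.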
# [4] = biological target: Cytochrome P450 2D6 (Homo sapiens) (UniProt P10635); assay: qHTS Assay for Inhibitors and Substrates of Cytochrome P450 2D6 (AID 891); further: potency means the concentration at half of the fitted maximal effect; nearly all actives have a fitted effect of over 60% in size
# In short: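 Luminescent read-out of luciferin formed by 5 nM human CYP2D6 demethylating 30 uM Luciferin-ME EGE (Km level) over 60 min at room temperature after NADPH regeneration addition. Data normalized to full inhibition by 1.43 uM quinidine.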
# [5] = qHTS Assay for Lipid Storage Modulators (AID 1519; calls by dose curve); conditions: Drosophila S3 cells, BODIPY lipid droplet/cell ratio, laser cytometry, cells loaded with oleic acid
# In short: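 Cells seeded at 5,000 per well were treated with compounds over a concentration series and loaded with oleic acid (400 uM, as added). Lipid droplet fluorescence (488 nm excitation, 500-530 nm channel) was read by laser-scanning cytometry and normalized to 20 uM Triacsin C.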
# [6] = biological target: Ubiquitin carboxyl-terminal hydrolase 1 (Homo sapiens) (UniProt O94782); assay: Inhibitors of USP1/UAF1: Pilot qHTS (AID 504865);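 further: rhodamine fluorescence freed from ubiquitin-rhodamine substrate followed over time; top concentration of the series differs between compounds; nearly all actives have a fitted effect of over 35% in size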
# In short: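 USP1/UAF1 complex (1nM) preincubated with compound 15 min at room temperature, then Ub-Rho substrate (150nM final) added. Fluorescence read kinetically at 480/540 nm, 6 reads every 60 seconds. Buffer: 50mM HEPES pH 7.8, 0.5mM EDTA, 0.1 mg/ml BSA, 1mM TCEP, 0.01% Tween-20.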
# [7] = biological target: DNA dC->dU-editing enzyme APOBEC-3G (Homo sapiens) (UniProt Q9HC16); assay: qHTS for inhibitors of Vif-A3G interactions: Validation (AID 588379)
# In short: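 Yellow fluorescence (Ex 488, Em 500-530) of Vif-coexpressing HeLa A3G-eYFP cells, scanned by Acumen cytometer, reports blocked A3G degradation. Cells plated at 700/well overnight at 37 deg C before compound addition, then a further overnight compound incubation at 37 deg C.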
# [8] = tested on: Zika virus NS2B-NS3 protease; assay: Primary screen GU AMC qHTS for Zika virus inhibitors (AID 1347154); further: nearly all actives have a fitted effect of over 70% in size
# In short: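 Unlinked Zika NS2B hydrophilic domain–NS3 protease complex at 25 nM in 10 mM Tris-HCl pH 8.0, 0.01% Tween 20, with an AMC peptide substrate. Fluorescence change (340/450 nm) over 15 min at room temperature, normalized to controls, fitted to 4-parameter Hill.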
# [9] = Primary qHTS for small molecule stabilizers of the endoplasmic reticulum resident proteome: Secreted ER Calcium Modulated Protein (SERCaMP) assay (AID 1508630)
# In short: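 The SH-SY5Y reporter protocol was run at 3 concentrations up to 38.3 uM (primary) or 11 concentrations (follow-up): 16 h compound, 100 nM thapsigargin for 4 h, then extracellular luciferase luminescence.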
# [10] = biological target: Cytochrome P450 1A2 (Homo sapiens) (UniProt P05177); assay: p450-cyp1a2 (AID 410; calls by dose curve)
# In short: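 Luminescent demethylation readout: Luciferin-ME (100uM, equal to Km) turned over by 20nM CYP1A2 for 60 min at room temperature after NADPH regeneration addition, following 10 min compound preincubation. Normalization used 57 uM furafylline as full inhibition.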
# [11] = NFAT Signaling Pathway (AID 444; active means well fitted curve in either direction with a large enough effect, not every such curve was filed as active;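 further: carbachol stimulus at about its EC50 of 1 µM final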); conditions: Jurkat NFAT-bla M1, carbachol, beta-lactamase ratio, 5 h
# In short: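 Jurkat cells with NFAT-driven β-lactamase reporter and co-expressed M1 receptor, stimulated with carbachol (final 1 uM, ~EC50), compound titration, 5 h at 37 °C. CCF4 loaded 1 h at RT; 460/530 nm ratio gave %activity and AC50.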
# [12] = Stat Signaling Pathway (AID 446; active means well fitted curve in either direction with a large enough effect, not every such curve was filed as active;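 further: ME-180 cervical cancer cells given 40 pM IL-6 alongside compound; SIE-controlled beta-lactamase reporter measured as 460/530 nm FRET emission ratio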)
# In short: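 Emission at 460 and 530 nm (excitation 405 nm) reports SIE-controlled beta-lactamase in ME-180 cells. Cells received compound with 40 pM IL-6 for 5 hrs at 37 C; data scaled between 300 pM IL-6 and 125 nM JAK-inhibitor controls.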
# [13] = biological target: Mitogen-activated protein kinase 10 (Mus musculus) (UniProt Q61831); assay: JNK3 AlphaScreen Assay (AID 530; active means well fitted curve in either direction with a large enough effect, not every such curve was filed as active;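 further: kinase came from lysate of stimulated human HepG2 cells; signal reports phosphorylation of biotinylated GST-cJun 1-79 at Ser73 with 10 µM ATP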)
# In short: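 Activity was read by AlphaScreen after JNK3-containing HepG2 lysate (cytokine pre-activated) phosphorylated biotinylated GST-cJun with 10 uM ATP at room temperature. Phospho-Ser73 cJun antibody with Protein-A acceptor beads provided detection.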
# [14] = biological target: Cytochrome P450 2C19 (Homo sapiens) (UniProt P33261); assay: qHTS Assay for Inhibitors and Substrates of Cytochrome P450 2C19 (AID 899); further: potency means the concentration at half of the fitted maximal effect; nearly all actives have a fitted effect of over 60% in size
# In short: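 Luminescent read-out of luciferin formed from Luciferin-H EGE (10uM, equal to KM). Enzyme 5nM in 50mM KPO4; compound added, 10 min at 37C, then NADPH regenerating system for 60 min at 37C. Full inhibition defined by 57uM ketoconazole.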
# [15] = biological target: Muscarinic acetylcholine receptor M1 (Rattus norvegicus) (UniProt P08482); assay: qHTS Assay for Antagonists of Acetylcholine Muscarinic M1 Receptor: Kinetic Measurement of Intracellular Calcium Response (AID 943);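 further: Fluo-4 calcium signal as peak divided by basal fluorescence over 4 min; nearly all actives have a fitted effect of over 75% in size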
# In short: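 Antagonism measured as reduction of carbachol-evoked (EC80, 100 nM final) calcium flux in rat M1-CHO cells after 10 min compound exposure. Fluo-4 signal read kinetically; ratio of maximal to basal fluorescence.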
# [16] = biological target: Muscarinic acetylcholine receptor M1 (Rattus norvegicus) (UniProt P08482); assay: qHTS Assay for Antagonists of Acetylcholine Muscarinic M1 Receptor: Measurement of IP-One Response (AID 944); further: nearly all actives have a fitted effect of over 75% in size
# In short: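 IP1 accumulation measured via TR-FRET between d2-IP1 and Eu-cryptate anti-IP1 antibody after carbachol (200 nM, EC80) stimulation for 30 min; rat M1-transfected CHO cells received compound 10 min before agonist.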
# [17] = biological target: Pyruvate kinase (Leishmania mexicana) (UniProt Q27686); assay: qHTS Validation Assay for Inhibitors of Leishmania Mexicana Pyruvate Kinase (AID 945)
# In short: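 The enzyme is a highly purified E451W mutant of LmPYK used at 0.2 nM. It converts 0.5 mM PEP and 0.1 mM ADP over 1 h at room temperature; product ATP is quantified by luciferase luminescence relative to DMSO controls.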
# [18] = biological target: Pyruvate kinase PKM (Homo sapiens) (UniProt P14618); assay: qHTS Assay for Activators of Human Muscle Pyruvate Kinase (AID 954; active means well fitted curve in the direction sought with a large enough effect, not every such curve was filed as active)
# In short: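 PKM2, human, >95% pure, 0.1 nM; PEP 0.5 mM (Km), ADP 0.1 mM; 50 mM imidazole pH 7.2, 50 mM KCl, 0.01% Tween 20, 0.05% BSA; 1 h RT; luciferase luminescence readout.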
# [19] = biological target: Alpha-galactosidase (Coffea arabica) (UniProt Q42656); assay: Counterscreen for Glucocerebrosidase Inhibitors: qHTS Assay for Coffee Bean alpha-Galactosidase at pH 4.5 (AID 957)
# In short: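 Fluorogenic qHTS at pH 4.5 (citrate buffer with Tween-20): 2 nM enzyme, 80 uM 4-MU-alpha-galactoside substrate, compound titrated 0.7 nM to 77 uM, 20 min room temperature. Glycine/NaOH stop; 4-MU read Ex 365/Em 440; Hill-equation AC50 against no-enzyme and enzyme controls.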
# [20] = biological target: Alpha-galactosidase A (Homo sapiens) (UniProt P06280); assay: Counterscreen for Glucocerebrosidase Inhibitors: qHTS Assay for Human alpha-Galactosidase at pH 4.5 (AID 992)
# In short: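 Fluorogenic 4-MU alpha-D-galactoside (80 uM) hydrolysis, 2 nM enzyme, pH 4.5 citrate buffer + 0.005% Tween-20; 20 min RT; NaOH/glycine pH 10 stop; Ex365/Em440. Compounds titrated 0.7 nM–77 uM; Hill-equation AC50.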
# [21] = biological target: alpha-glucosidase (Oryza sativa, rice) (UniProt Q653V4); assay: Counterscreen for Glucocerebrosidase Inhibitors: qHTS Assay for Rice alpha-Glucosidase at pH 5.0 (AID 997)
# In short: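 Endpoint fluorogenic assay at pH 5.0: compounds (0.7 nM to 77 uM) titrated against 4 nM rice enzyme and 400 uM 4-MU-alpha-glucoside for 20 min at room temperature; NaOH/glycine stop, read ex 365/em 440 nm, Hill-fitted AC50.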
# [22] = biological target: Alpha-galactosidase (Coffea arabica) (UniProt Q42656); assay: Counterscreen for Glucocerebrosidase Inhibitors: qHTS Assay for Coffee Bean alpha-Galactosidase at pH 5.9 (AID 998)
# In short: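 Enzyme 2 nM + cpd (0.7 nM–77 uM titration) + 4-MU-alpha-Gal 80 uM, pH 5.9 citrate/Tween-20, RT 20 min, NaOH/glycine stop pH 10, fluor 365/440. Normalized to no-enzyme and full-activity controls; Hill-fit AC50.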
# [23] = measured here: cell count channel max response
# [24] = measured here: lipid channel max response
# Chain of 3',5'-cyclic-AMP phosphodiesterase 4B (Homo sapiens) (Q07343 whole entry, looked up): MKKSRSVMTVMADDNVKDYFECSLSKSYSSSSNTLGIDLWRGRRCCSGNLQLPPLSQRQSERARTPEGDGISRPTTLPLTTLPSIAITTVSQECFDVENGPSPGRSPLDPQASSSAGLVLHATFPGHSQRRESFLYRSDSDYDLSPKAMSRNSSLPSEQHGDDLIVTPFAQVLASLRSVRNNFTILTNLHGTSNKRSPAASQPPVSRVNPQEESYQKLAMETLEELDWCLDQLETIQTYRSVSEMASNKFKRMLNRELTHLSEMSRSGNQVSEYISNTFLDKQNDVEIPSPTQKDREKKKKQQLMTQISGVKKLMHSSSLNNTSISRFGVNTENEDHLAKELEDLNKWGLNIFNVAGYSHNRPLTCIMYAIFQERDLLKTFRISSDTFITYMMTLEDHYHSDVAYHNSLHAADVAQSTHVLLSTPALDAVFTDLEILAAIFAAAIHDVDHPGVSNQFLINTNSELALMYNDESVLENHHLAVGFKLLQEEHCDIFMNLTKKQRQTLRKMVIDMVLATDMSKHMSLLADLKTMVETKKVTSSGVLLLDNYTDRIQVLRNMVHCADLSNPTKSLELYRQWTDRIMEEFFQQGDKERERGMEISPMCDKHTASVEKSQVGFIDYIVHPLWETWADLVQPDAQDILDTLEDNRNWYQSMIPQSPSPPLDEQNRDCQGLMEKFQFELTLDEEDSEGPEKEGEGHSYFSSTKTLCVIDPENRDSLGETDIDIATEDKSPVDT
# Chain of Glucocorticoid receptor (Homo sapiens) (P04150 whole entry, looked up, the tested form may be a part): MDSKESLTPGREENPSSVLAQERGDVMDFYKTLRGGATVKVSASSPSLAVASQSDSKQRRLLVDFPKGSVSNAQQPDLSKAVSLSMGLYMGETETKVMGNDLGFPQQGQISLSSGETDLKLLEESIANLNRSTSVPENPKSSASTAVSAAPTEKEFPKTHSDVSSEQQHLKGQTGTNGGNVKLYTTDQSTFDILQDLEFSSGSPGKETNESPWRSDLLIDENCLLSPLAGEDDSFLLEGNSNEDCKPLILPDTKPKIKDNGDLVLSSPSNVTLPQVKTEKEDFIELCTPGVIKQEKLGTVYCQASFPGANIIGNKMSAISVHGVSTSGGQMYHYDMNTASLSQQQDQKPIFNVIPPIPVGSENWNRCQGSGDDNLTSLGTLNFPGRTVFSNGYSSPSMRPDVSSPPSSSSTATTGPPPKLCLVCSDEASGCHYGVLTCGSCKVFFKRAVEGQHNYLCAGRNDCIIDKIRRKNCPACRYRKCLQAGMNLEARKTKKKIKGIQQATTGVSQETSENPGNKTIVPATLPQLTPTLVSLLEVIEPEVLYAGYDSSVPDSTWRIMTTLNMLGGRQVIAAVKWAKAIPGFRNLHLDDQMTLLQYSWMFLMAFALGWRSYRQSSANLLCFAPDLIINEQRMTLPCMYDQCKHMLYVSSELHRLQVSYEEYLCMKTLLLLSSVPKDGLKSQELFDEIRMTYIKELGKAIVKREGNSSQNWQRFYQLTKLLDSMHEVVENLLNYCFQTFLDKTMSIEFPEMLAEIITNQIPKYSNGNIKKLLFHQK
# Chain of Alpha-galactosidase (Coffea arabica) (Q42656 whole entry, looked up): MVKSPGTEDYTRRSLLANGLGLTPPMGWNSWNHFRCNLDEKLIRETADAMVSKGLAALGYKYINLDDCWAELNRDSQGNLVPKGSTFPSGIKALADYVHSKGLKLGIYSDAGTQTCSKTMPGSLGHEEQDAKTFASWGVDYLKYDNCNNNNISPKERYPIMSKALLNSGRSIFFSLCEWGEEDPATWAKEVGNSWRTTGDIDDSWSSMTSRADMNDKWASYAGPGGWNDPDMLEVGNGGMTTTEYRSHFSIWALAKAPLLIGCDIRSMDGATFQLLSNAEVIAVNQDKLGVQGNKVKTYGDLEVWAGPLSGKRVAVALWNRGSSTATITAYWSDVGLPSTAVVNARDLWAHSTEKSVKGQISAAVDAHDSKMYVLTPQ
# Chain of Muscarinic acetylcholine receptor M1 (Rattus norvegicus) (P08482 whole entry, looked up): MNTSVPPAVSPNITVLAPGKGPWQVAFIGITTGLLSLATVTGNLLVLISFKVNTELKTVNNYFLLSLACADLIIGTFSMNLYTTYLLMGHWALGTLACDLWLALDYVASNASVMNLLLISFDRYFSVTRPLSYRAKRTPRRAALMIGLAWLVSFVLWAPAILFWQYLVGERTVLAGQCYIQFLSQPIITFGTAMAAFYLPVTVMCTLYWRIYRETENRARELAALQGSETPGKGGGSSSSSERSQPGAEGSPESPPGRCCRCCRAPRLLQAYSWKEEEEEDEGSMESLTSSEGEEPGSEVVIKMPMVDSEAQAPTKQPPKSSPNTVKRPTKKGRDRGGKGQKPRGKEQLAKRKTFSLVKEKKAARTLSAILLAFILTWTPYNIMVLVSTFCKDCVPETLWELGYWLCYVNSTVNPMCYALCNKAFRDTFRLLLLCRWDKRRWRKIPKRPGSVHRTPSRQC
# Chain of Ubiquitin carboxyl-terminal hydrolase 1 (Homo sapiens) (O94782 whole entry, looked up): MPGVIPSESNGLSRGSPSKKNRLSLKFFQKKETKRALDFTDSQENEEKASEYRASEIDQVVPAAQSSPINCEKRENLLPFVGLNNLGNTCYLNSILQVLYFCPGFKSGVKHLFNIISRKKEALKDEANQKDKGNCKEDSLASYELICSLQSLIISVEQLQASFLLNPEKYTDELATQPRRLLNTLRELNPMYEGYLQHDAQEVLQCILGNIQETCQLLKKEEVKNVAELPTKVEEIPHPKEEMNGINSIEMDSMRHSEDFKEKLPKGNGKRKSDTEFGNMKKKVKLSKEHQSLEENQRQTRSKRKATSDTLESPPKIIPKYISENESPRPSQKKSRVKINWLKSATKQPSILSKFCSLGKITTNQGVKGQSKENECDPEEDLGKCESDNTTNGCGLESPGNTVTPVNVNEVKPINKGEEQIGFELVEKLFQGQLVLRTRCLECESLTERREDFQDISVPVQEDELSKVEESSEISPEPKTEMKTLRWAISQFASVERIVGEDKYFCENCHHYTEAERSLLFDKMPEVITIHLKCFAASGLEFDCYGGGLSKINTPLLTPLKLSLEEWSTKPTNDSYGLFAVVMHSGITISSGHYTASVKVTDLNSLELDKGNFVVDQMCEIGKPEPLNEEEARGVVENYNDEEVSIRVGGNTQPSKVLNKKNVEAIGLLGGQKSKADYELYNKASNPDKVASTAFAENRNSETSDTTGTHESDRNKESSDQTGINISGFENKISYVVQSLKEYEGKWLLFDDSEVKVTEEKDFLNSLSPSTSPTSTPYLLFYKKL
# Chain of Cytochrome P450 2D6 (Homo sapiens) (P10635 whole entry, looked up): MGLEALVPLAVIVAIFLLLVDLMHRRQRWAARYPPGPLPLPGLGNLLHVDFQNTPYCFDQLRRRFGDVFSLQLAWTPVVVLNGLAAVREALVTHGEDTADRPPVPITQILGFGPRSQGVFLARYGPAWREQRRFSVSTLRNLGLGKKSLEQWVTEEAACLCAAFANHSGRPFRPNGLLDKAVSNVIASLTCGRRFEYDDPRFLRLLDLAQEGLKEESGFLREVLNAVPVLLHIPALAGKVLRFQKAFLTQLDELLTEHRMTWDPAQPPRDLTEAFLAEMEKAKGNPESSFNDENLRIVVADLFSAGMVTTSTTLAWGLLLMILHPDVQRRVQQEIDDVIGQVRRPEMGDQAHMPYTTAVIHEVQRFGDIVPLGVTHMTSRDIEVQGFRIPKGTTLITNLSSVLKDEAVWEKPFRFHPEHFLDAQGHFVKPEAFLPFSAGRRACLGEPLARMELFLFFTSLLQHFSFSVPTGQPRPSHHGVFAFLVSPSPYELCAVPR
# Chain of DNA dC->dU-editing enzyme APOBEC-3G (Homo sapiens) (Q9HC16 whole entry, looked up): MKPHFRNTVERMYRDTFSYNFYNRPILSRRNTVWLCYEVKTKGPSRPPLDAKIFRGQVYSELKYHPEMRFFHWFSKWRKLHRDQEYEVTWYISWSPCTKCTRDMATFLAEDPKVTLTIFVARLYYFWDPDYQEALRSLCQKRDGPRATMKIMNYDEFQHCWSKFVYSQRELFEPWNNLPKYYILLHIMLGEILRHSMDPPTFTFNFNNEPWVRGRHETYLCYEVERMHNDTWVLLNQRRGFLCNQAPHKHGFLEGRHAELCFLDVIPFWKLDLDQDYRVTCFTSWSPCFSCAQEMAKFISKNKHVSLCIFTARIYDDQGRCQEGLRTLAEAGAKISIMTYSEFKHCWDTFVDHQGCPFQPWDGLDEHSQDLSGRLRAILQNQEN
# Chain of Cytochrome P450 1A2 (Homo sapiens) (P05177 whole entry, looked up): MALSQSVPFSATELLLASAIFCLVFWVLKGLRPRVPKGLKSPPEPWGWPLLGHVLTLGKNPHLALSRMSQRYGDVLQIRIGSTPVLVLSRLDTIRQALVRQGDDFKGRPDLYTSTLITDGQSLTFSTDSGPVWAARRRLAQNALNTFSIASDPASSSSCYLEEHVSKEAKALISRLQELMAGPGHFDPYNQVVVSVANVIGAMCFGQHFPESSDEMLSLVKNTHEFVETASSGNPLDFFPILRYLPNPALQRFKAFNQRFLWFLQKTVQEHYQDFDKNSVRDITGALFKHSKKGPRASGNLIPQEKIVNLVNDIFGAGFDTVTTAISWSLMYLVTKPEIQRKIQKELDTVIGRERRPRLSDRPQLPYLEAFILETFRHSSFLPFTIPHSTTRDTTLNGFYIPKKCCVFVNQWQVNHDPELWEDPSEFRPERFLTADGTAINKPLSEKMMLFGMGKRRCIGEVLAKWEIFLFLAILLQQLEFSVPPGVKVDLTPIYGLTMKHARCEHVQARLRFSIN
# Chain of Alpha-galactosidase A (Homo sapiens) (P06280 whole entry, looked up): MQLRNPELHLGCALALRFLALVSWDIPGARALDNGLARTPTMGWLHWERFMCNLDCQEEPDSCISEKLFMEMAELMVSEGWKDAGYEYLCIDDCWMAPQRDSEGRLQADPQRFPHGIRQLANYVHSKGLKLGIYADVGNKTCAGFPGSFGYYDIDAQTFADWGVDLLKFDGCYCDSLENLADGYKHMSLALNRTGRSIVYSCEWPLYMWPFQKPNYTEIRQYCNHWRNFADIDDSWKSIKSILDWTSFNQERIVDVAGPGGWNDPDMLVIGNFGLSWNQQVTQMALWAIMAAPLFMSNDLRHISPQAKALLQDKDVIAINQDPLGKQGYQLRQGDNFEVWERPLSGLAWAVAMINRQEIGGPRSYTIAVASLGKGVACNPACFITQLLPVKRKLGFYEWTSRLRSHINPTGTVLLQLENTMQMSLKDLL
smiles,measurement,setting,value
CCCN[C@@H]1CCc2c(OC)cccc2[C@@H]1C,Potency,[1],> 46 µM (inactive)
same,Potency,[2],> 46 µM (inactive)
same,Potency,[3],inactive
same,Potency,[4],0.251 µM (active)
same,"activity change, negative = inhibition",[5]; at 57.5 µM (top of the series),-0.687% (inactive)
same,max response,[5]; [23],-20.9%
same,max response,[5]; [24],-24%
same,Potency,[6],inactive
same,Potency,[7],inactive
same,Potency,[8],inactive
same,Potency,[9],inactive
c1ccc2c(c1)OC[C@@H](C1=NCCN1)O2,Potency,[10],inactive
same,"activity change, negative = inhibition",[11]; at 17.2 µM (top of the series),-9.57% (inactive)
same,"activity change, negative = inhibition",[11]; at 38 µM (top of the series),-27.1% (inactive)
same,outcome,[12],inactive
same,Potency,[1],> 46 µM (inactive) and > 20.6 µM (inactive)
same,outcome,[13],inactive
same,Potency,[3],inactive
same,Potency,[4],0.631 µM (active)
same,Potency,[14],7.94 µM (active)
same,Potency,[15],inactive
same,Potency,[16],inactive
same,outcome,[17],inactive
same,outcome,[18],inactive
same,outcome,[19],inactive
same,outcome,[20],inactive
same,outcome,[21],inactive
same,outcome,[22],inactive
same,"activity change, negative = inhibition",[5]; at 25.7 µM (top of the series),1.16% (inactive)
same,max response,[5]; [23],-0.675%
same,max response,[5]; [24],-5.05%
same,Potency,[6],inactive
same,Potency,[7],inactive
same,Potency,[8],inactive
same,Potency,[9],inactive
